The test deals with Nonstructural protein 3 (Zika virus) (UniProt A0A024AXB9).
Setting [1] is: PRVABC59, Concentration 50.0 uM, Number of replicates 1.0.

The whole screen tested about 2,700 compounds, of which about 160 (5.9%) showed an effect of 50% or more. The sample holds strong results, similar compounds and a random draw of the others, so the mix is not that of the screen.

Broadly, the inhibition is the drop in the measured response relative to a control, in per cent. A low value points to a response near the control.

Sequence of Nonstructural protein 3 (Zika virus) (A0A024AXB9 as listed by the source): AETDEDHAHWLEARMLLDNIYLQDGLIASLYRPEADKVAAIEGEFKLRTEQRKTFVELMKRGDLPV

Turning to `CN(C)c1ccc(/C=C/C(=O)C(=O)N2CCOCC2)cc1`, the inhibition turned out to be 41.6% (PRVABC59, Concentration 49.5 uM, Number of replicates 2.0, Standard deviation 0.8258165831779674 %); 57.5% (PRVABC59, Concentration 99.01 uM, Number of replicates 2.0, Standard deviation 0.46055378654400303 %); 76.2% (PRVABC59, Concentration 198.0 uM, Number of replicates 2.0, Standard deviation 1.0005081895850734 %).
`NCc1ccc(/C=C/C(=O)C(=O)N2CCOCC2)cc1`: the inhibition by setting is: (PRVABC59, Concentration 49.5 uM, Number of replicates 2.0, Standard deviation 0.6564199696429821 %) 37.2%; (PRVABC59, Concentration 99.01 uM, Number of replicates 2.0, Standard deviation 0.38644007072414227 %) 58.8%; (PRVABC59, Concentration 198.0 uM, Number of replicates 2.0, Standard deviation 0.034408012774717715 %) 79%.
On to `O=C(/C=C/c1ccc(N2CCNCC2)cc1)C(=O)N1CCOCC1`, for which the inhibition by setting is: (PRVABC59, Concentration 49.5 uM, Number of replicates 2.0, Standard deviation 0.677594356674037 %) 0.889%; (PRVABC59, Concentration 99.01 uM, Number of replicates 2.0, Standard deviation 0.8893426734771035 %) 5.61%; (PRVABC59, Concentration 198.0 uM, Number of replicates 2.0, Standard deviation 1.259902148857129 %) 13.4%.
As to `COc1cc(Cc2ccnc(N3CCNCC3)c2)nc(N2CCNCC2)n1`, the inhibition reads like this: (PRVABC59, Concentration 49.5 uM, Number of replicates 2.0, Standard deviation 1.782469122426121 %) 19.2%; (PRVABC59, Concentration 99.01 uM, Number of replicates 2.0, Standard deviation 1.2150848760245847 %) 30.9%; (PRVABC59, Concentration 198.0 uM, Number of replicates 2.0, Standard deviation 1.1140443816280838 %) 44%.
The compound `COc1cc(Cc2c(-c3ccc(F)cc3)noc2C)nc(N2CCNCC2)n1` registered an inhibition (PRVABC59, Concentration 49.5 uM, Number of replicates 2.0, Standard deviation 1.339595433070256 %) of 48.7%; an inhibition (PRVABC59, Concentration 99.01 uM, Number of replicates 2.0, Standard deviation 0.7981008155972035 %) of 67.2%; an inhibition (PRVABC59, Concentration 198.0 uM, Number of replicates 2.0, Standard deviation 0.25862115465775987 %) of 83.1%.
For the compound `COc1cc(Cc2ccc3[nH]ncc3c2)nc(N2CCNCC2)n1`, the inhibition stood at 4.68% (PRVABC59, Concentration 49.5 uM, Number of replicates 2.0, Standard deviation 0.053655972727460886 %); 11% (PRVABC59, Concentration 99.01 uM, Number of replicates 2.0, Standard deviation 0.44117163102560114 %); 21.6% (PRVABC59, Concentration 198.0 uM, Number of replicates 2.0, Standard deviation 0.2881536199967374 %).
Compound `CC(C)(C)OC(=O)N[C@H](C(=O)Nc1ccc(CN)cc1)c1ccc(OCc2ccccc2)cc1` came in with an inhibition (PRVABC59, Concentration 49.5 uM, Number of replicates 2.0, Standard deviation 0.6279742186460096 %) of 5.64%; an inhibition (PRVABC59, Concentration 99.01 uM, Number of replicates 2.0, Standard deviation 1.57987158185777 %) of 32.3%; an inhibition (PRVABC59, Concentration 198.0 uM, Number of replicates 2.0, Standard deviation 0.42725710187082055 %) of 70.3%.
On to `CC(C)(C)OC(=O)N[C@H](C(=O)Nc1cccc(CN)c1)c1ccc(OCc2ccccc2)cc1`, for which the inhibition turned out to be 7.17% (PRVABC59, Concentration 49.5 uM, Number of replicates 2.0, Standard deviation 0.15500599357942563 %); 43.6% (PRVABC59, Concentration 99.01 uM, Number of replicates 2.0, Standard deviation 1.1863939989566727 %); 80.9% (PRVABC59, Concentration 198.0 uM, Number of replicates 2.0, Standard deviation 0.6438743701278353 %).
In the case of `CC(C)Nc1nc2ccc(C(=O)Nc3ccc4cn[nH]c4n3)cc2[nH]1`, the inhibition runs as follows: (PRVABC59, Concentration 49.5 uM, Number of replicates 2.0, Standard deviation 0.40894109303235027 %) 7.41%; (PRVABC59, Concentration 99.01 uM, Number of replicates 2.0, Standard deviation 0.19020569275657198 %) 13.2%; (PRVABC59, Concentration 198.0 uM, Number of replicates 2.0, Standard deviation 0.6447955316488895 %) 25.2%.
In the case of `CC(C)Nc1nc2ccc(C(=O)Nc3nnnn3-c3ccccn3)cc2[nH]1`, the inhibition (PRVABC59, Concentration 50.0 uM, Number of replicates 2.0, Standard deviation 0.2871029833570578 %) was found to be 13.5%; the inhibition (PRVABC59, Concentration 100.0 uM, Number of replicates 2.0, Standard deviation 0.2358348824788301 %) was 30.1%; the inhibition (PRVABC59, Concentration 200.0 uM, Number of replicates 2.0, Standard deviation 0.2742876440114413 %) was 66.8%.
With `CCn1ccnc(N2CC[C@@H](C(=O)NC)C2)c1=O`, the inhibition (PRVABC59, Concentration 49.5 uM, Number of replicates 2.0, Standard deviation 1.330415175115007 %) amounted to 6.78%; the inhibition (PRVABC59, Concentration 99.01 uM, Number of replicates 2.0, Standard deviation 0.8792533922931717 %) was 13.1%; the inhibition (PRVABC59, Concentration 198.0 uM, Number of replicates 2.0, Standard deviation 1.1945536288283818 %) worked out at 25%.
Consider `c1ccc2c([C@H]3CCN(CC[C@H]4CCOC4)C3)c[nH]c2c1`, for which the inhibition is 1.3% (PRVABC59, Concentration 49.5 uM, Number of replicates 2.0, Standard deviation 1.796591735840356 %); 8.43% (PRVABC59, Concentration 99.01 uM, Number of replicates 2.0, Standard deviation 1.8008191859181881 %); 18.7% (PRVABC59, Concentration 198.0 uM, Number of replicates 2.0, Standard deviation 1.4478420270377552 %).
For the compound `CCCC[C@H](N)C(=O)N[C@H](C(=O)NCc1ccc(C(N)=O)cc1)c1ccc(OCc2ccccc2)cc1`, the inhibition by setting is: (PRVABC59, Concentration 49.5 uM, Number of replicates 2.0, Standard deviation 4.202595364768841 %) 4.08%; (PRVABC59, Concentration 99.01 uM, Number of replicates 2.0, Standard deviation 1.455996262112855 %) 82.9%; (PRVABC59, Concentration 198.0 uM, Number of replicates 2.0, Standard deviation 0.15670265711308018 %) 99.2%.
As to `CCCC[C@H](N)C(=O)N[C@@H](C(=O)NCc1ccc(C(N)=O)cc1)c1ccc(OCc2ccccc2)cc1`, the inhibition (PRVABC59, Concentration 49.5 uM, Number of replicates 2.0, Standard deviation 2.90329459480482 %) was found to be 4.12%; the inhibition (PRVABC59, Concentration 99.01 uM, Number of replicates 2.0, Standard deviation 3.493094389705784 %) is 14.2%; the inhibition (PRVABC59, Concentration 198.0 uM, Number of replicates 2.0, Standard deviation 4.814160045121922 %) is 56.8%.
Take `CC(C)Cn1cccc(C(=O)Nc2ccnc3ccccc23)c1=O`: the inhibition by setting is: (PRVABC59, Concentration 49.5 uM, Number of replicates 2.0, Standard deviation 2.895437242130631 %) 20.1%; (PRVABC59, Concentration 99.01 uM, Number of replicates 2.0, Standard deviation 37.62280174563721 %) 0.798%; (PRVABC59, Concentration 198.0 uM, Number of replicates 2.0, Standard deviation 2.6549790189575497 %) 10.2%.
`O=c1c(N2CC[C@H](CO)C2)nccn1C1CC1` gave an inhibition (PRVABC59, Concentration 49.5 uM, Number of replicates 2.0, Standard deviation 2.4909219053667124 %) of 11.8%; an inhibition (PRVABC59, Concentration 99.01 uM, Number of replicates 2.0, Standard deviation 2.8453613913030793 %) of 19.9%; an inhibition (PRVABC59, Concentration 198.0 uM, Number of replicates 2.0, Standard deviation 1.2782808722061834 %) of 35.4%.
`CCn1c(=O)c(N2CC[C@@H](CO)C2)nc2ccccc21`: the inhibition reads like this: (PRVABC59, Concentration 49.5 uM, Number of replicates 2.0, Standard deviation 1.0667198770713235 %) 20.2%; (PRVABC59, Concentration 99.01 uM, Number of replicates 2.0, Standard deviation 2.3733193853793706 %) 36.2%; (PRVABC59, Concentration 198.0 uM, Number of replicates 2.0, Standard deviation 1.8335969585925045 %) 55.9%.
Consider `CCn1ccnc(N2CC[C@@H](CO)C2)c1=O`, for which the inhibition is 9.83% (PRVABC59, Concentration 49.5 uM, Number of replicates 2.0, Standard deviation 1.691792032316267 %); 17.4% (PRVABC59, Concentration 99.01 uM, Number of replicates 2.0, Standard deviation 1.0699999134098355 %); 29.5% (PRVABC59, Concentration 198.0 uM, Number of replicates 2.0, Standard deviation 1.0674090623381738 %).
Consider `N[C@H]1CCN(c2cccc(CNC(=O)c3ccc4[nH]c(=O)[nH]c4c3F)n2)C1`, for which the inhibition reads like this: (PRVABC59, Concentration 49.5 uM, Number of replicates 2.0, Standard deviation 1.7942103071905888 %) 0.083%; (PRVABC59, Concentration 99.01 uM, Number of replicates 2.0, Standard deviation 0.9354948212956848 %) 1.95%; (PRVABC59, Concentration 198.0 uM, Number of replicates 2.0, Standard deviation 18.65130084254076 %) 51.2%.
As for `NC(=O)C1(N2CCCCC2)CCN(C(=O)C2CCN(c3ccc(C=O)cc3)CC2)CC1`, under setting [1], the inhibition worked out at 55.7%.
Under setting [1], `O=Cc1ccc(N2CCC(C(=O)N3CCN(c4cccc(O)c4)CC3)CC2)cc1` gave an inhibition of 36.7%.
Under setting [1], `N#CC1(c2ccccc2)CCN(C(=O)C2CCN(c3ccc(C=O)cc3)CC2)CC1` showed an inhibition of 12.6%.

The values are drawn from ChEMBL document CHEMBL5606458, “ASAP - ZIKV NS2B-NS3 protease fluorescence single point” (2024).
